From paper PMC5700166

target: T1, GST-Nv-NF-kB (Ser allele) (Nematostella vectensis, UniProt A7UNT2 2-411); experiment: protein-binding microarray (PBM); PBM: ~300 nM protein, 6 mM HEPES pH 7.8, 80 mM KCl, 0.5 mM EDTA, 0.5 mM EGTA, 6% glycerol, 35 ng/ul poly-dIdC, 1% milk, 1 h, room temperature; Ap Aiptasia and Nv Nematostella (sea anemones) / Co Capsaspora / Aq Amphimedon (sponge) / Dm Drosophila / Hu human; RHD is the Rel homology domain; high values mean tight binding; settings: dsDNA, one strand shown
T1 sequence: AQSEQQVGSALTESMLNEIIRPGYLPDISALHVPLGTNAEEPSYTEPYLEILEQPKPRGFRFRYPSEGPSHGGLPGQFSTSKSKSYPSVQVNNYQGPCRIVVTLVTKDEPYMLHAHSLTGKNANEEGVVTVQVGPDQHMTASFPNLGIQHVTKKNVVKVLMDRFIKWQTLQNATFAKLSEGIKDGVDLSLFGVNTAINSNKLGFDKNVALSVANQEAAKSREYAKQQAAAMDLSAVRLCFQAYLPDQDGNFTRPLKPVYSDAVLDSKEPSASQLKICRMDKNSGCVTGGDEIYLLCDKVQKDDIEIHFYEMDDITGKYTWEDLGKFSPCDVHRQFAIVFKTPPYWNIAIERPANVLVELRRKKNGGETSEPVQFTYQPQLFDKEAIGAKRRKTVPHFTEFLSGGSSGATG

Row | Sequence | binding signal
1 | CCGATTAACATCAGGGGAGTAAATGATGTTAATCGGGTCTTGATTCGCTTGACGCTGCTG | 3.92 z-score
2 | CCGATTAACATCAGATATTTCCCTGATGTTAATCGGGTCTTGATTCGCTTGACGCTGCTG | 5.36 z-score
3 | CCGATTAACATCAATGTCGGTGGTGATGTTAATCGGGTCTTGATTCGCTTGACGCTGCTG | 1.08 z-score
4 | CCGATTAACATCAGGGACAAAAATGATGTTAATCGGGTCTTGATTCGCTTGACGCTGCTG | 3.37 z-score
5 | CCGATTAACATCAGGGATGCCCCTGATGTTAATCGGGTCTTGATTCGCTTGACGCTGCTG | 4.08 z-score
6 | CCGATTAACATCAGGGAACTTTATGATGTTAATCGGGTCTTGATTCGCTTGACGCTGCTG | 3.6 z-score
7 | CCGATTAACATCACCGAATTTCCTGATGTTAATCGGGTCTTGATTCGCTTGACGCTGCTG | 1.32 z-score
8 | CCGATTAACATCACATTGGGAAATGATGTTAATCGGGTCTTGATTCGCTTGACGCTGCTG | 1.58 z-score
9 | CCGATTAACATCAGGAATCCCTATGATGTTAATCGGGTCTTGATTCGCTTGACGCTGCTG | 1.72 z-score
10 | CCGATTAACATCAGGGGTTTACCTGATGTTAATCGGGTCTTGATTCGCTTGACGCTGCTG | 4.43 z-score
11 | CCGATTAACATCAAGTTTTCCCATGATGTTAATCGGGTCTTGATTCGCTTGACGCTGCTG | 5.18 z-score
12 | CCGATTAACATCAAGTAAATCCCTGATGTTAATCGGGTCTTGATTCGCTTGACGCTGCTG | 1.71 z-score
13 | CCGATTAACATCAGGGATATTTATGATGTTAATCGGGTCTTGATTCGCTTGACGCTGCTG | 2.29 z-score
14 | CCGATTAACATCAATATTTCCCATGATGTTAATCGGGTCTTGATTCGCTTGACGCTGCTG | 3.55 z-score
15 | CCGATTAACATCAAAGGTCCCCCTGATGTTAATCGGGTCTTGATTCGCTTGACGCTGCTG | 4.32 z-score
16 | CCGATTAACATCAACATGGGAATTGATGTTAATCGGGTCTTGATTCGCTTGACGCTGCTG | 1.75 z-score
17 | CCGATTAACATCATTGGGAAAAATGATGTTAATCGGGTCTTGATTCGCTTGACGCTGCTG | 3.58 z-score
18 | CCGATTAACATCAAGCACCCCCTTGATGTTAATCGGGTCTTGATTCGCTTGACGCTGCTG | 4.85 z-score
19 | CCGATTAACATCAGACAACCCCCTGATGTTAATCGGGTCTTGATTCGCTTGACGCTGCTG | 4.56 z-score
20 | CCGATTAACATCAGGGGGTAGGATGATGTTAATCGGGTCTTGATTCGCTTGACGCTGCTG | 3.54 z-score
21 | CCGATTAACATCAAATGACCCCCTGATGTTAATCGGGTCTTGATTCGCTTGACGCTGCTG | 2.69 z-score
22 | CCGATTAACATCAGGAAAACACCTGATGTTAATCGGGTCTTGATTCGCTTGACGCTGCTG | 3.23 z-score
23 | CCGATTAACATCAGGGGTTCCACTGATGTTAATCGGGTCTTGATTCGCTTGACGCTGCTG | 1.62 z-score
24 | CCGATTAACATCAAATAAATCCCTGATGTTAATCGGGTCTTGATTCGCTTGACGCTGCTG | 3.53 z-score
25 | CCGATTAACATCAGGGAAAGGTATGATGTTAATCGGGTCTTGATTCGCTTGACGCTGCTG | 3.34 z-score
